# Measured values reported in PubChem BioAssay (NCI).
# This is part of a sample that, as a whole, favours compounds with a hit. Of some 83,000 tested, about 20% had one in any assay.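 For each line, cells grew in 96-well plates with the test compound present at a single concentration for 48 hours.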 Values without a mark were called inactive. The source made the active and inactive calls. The calls were made as follows: active = growth percent below 10; inactive = the rest.
# Experiments:
# Experiment in all cases: NCI-60 one-dose screen, 48 h (100 = growth as untreated, 0 = no growth, -100 = all killed)
# Details in all cases: 10 µM unless noted
# SN12C renal = tested on: SN12C renal
# UO-31 renal = tested on: UO-31 renal
# ACHN renal = tested on: ACHN renal
# CAKI-1 renal = tested on: CAKI-1 renal
# A498 renal = tested on: A498 renal
# CCRF-CEM leukemia = tested on: CCRF-CEM leukemia
# MOLT-4 leukemia = tested on: MOLT-4 leukemia
# SR leukemia = tested on: SR leukemia
# TK-10 renal = tested on: TK-10 renal
Compound,growth (SN12C renal),growth (UO-31 renal),growth (ACHN renal),growth (CAKI-1 renal),growth (A498 renal),growth (CCRF-CEM leukemia),growth (MOLT-4 leukemia),growth (SR leukemia),growth (TK-10 renal)
COc1ccc(/C=C2\N=C(c3ccccc3)N(c3ccc(-c4nc5ccc(C)cc5s4)cc3)C2=O)cc1,64.3%,34.2%,80.7%,61.9%,93.6%,61.9%,45.9%,80.2%,
Cc1ccc(F)cc1NC(=O)c1cc(Cl)ccc1Nc1ccccc1,,23.7%,42.3%,48.2%,89.1%,45.8%,29%,44.2%,63%
Cc1ccc(Nc2nc(N)c3ccccc3n2)cc1Cl,65.4%,57.2%,,39.7%,72.3%,48.3%,48.9%,1.13% (active),81.5%
O=C(Nc1ccc(C23CC4CC(CC(c5ccccc5)(C4)C2)C3)cc1)c1cccs1,66.7%,66.5%,76.9%,77.6%,65.4%,56.8%,57.7%,38.7%,
O=C1c2ccc3c4c(ccc(c24)C(=O)N1CCCCO)C(=O)N(CCCCO)C3=O,72%,24.4%,,35.4%,56.2%,6.38% (active),22.5%,5.37% (active),22.5%
CCc1ccc(CNCC(O)c2ccccc2)cc1 (configuration not stated),,34.6%,72.2%,66.4%,67.8%,28.7%,19.2%,3.88% (active),80.7%
COc1cc(C(C)n2cc(-c3ccccc3)nn2)ccc1OC1CCCCC1 (configuration not stated),67.7%,56.9%,,,49.3%,55.3%,50.1%,,75.3%
O=C(NC1CCN(Cc2ccccc2)CC1)c1cc(C(=O)NC2CCN(Cc3ccccc3)CC2)cc(C(=O)NC2CCN(Cc3ccccc3)CC2)c1,,-29.8% (active),94.5%,12.2%,96.1%,2.34% (active),45.8%,20.1%,80.8%
COc1ccc(Cn2c(Br)c3c(c2Br)-c2nc(N)sc2CC3)cc1,41.2%,52.4%,,39%,11.6%,4.26% (active),4.01% (active),4.13% (active),71.1%
CC(=O)SC1CC(=O)C=C2CCC3C4CCC(=O)OC4(C)CCC3C21C (configuration not stated),,87%,106%,,101%,101%,105%,111%,93.8%
CCOC(=O)c1cc2c(n1Cc1ccccc1OC)-c1oncc1CCC2,53.3%,45.2%,,35.8%,-2.62% (active),8.18% (active),28.4%,4.65% (active),59.4%
Cc1ccc(CN2CCC(C(=O)Nc3ccc(-c4cc5ccccc5[nH]4)cc3)CC2)o1,60.7%,47.5%,,71.7%,4.02% (active),8.89% (active),-4.18% (active),14.1%,73%
CCCCCCC(O)(c1ccc(F)cc1)C(CN1CCOCC1)c1ccccc1 (configuration not stated),35.3%,19.4%,23.7%,33.1%,50%,18.1%,17.7%,23.2%,
CCn1c(-c2nonc2Nc2ccc(OC)cc2)nc2ccccc21,109%,90.1%,108%,102%,78.8%,105%,116%,110%,
COc1ccc(/C=C/C(=O)c2ccc3cc(OC)c(OC)cc3c2)cc1OC,32.2%,27.7%,55.4%,30.2%,70.9%,32.8%,30.7%,3.83% (active),
COC(=O)c1cc2c(n1Cc1ccccc1)-c1oncc1CCC2,,79.9%,79.8%,78.7%,53.8%,61.7%,61.7%,12.2%,
O=C(Nc1ccc(-c2nc3cc4ccccc4cc3[nH]2)cc1)c1cccc(Br)c1,,13.1%,35.1%,18.2%,68.5%,77%,85.4%,76.4%,51.8%

Compound,growth (SN12C renal),growth (UO-31 renal),growth (ACHN renal),growth (CAKI-1 renal),growth (A498 renal),growth (CCRF-CEM leukemia),growth (MOLT-4 leukemia),growth (SR leukemia),growth (TK-10 renal)
CCOc1ccc(Nc2ccnc3cc(Cl)ccc23)cc1,,-12.8% (active),10.9%,2.27% (active),-19.5% (active),3.77% (active),4.04% (active),0.437% (active),7.11% (active)
COc1ccc(CN2CCCC(C(=O)c3ccc(C(F)(F)F)cc3)C2)c(O)c1 (configuration not stated),31.8%,26.4%,,32.6%,15.2%,8.95% (active),13.6%,3.77% (active),34.6%
CCCCc1ccc(NS(=O)(=O)c2cc3c4c(c2)CCN4C(=O)CC3)cc1,9.46% (active),5.85% (active),,,-27.7% (active),5.87% (active),1.64% (active),3.07% (active),33.8%
O=Nc1c(O)ccc2ccccc12.O=Nc1c(O)ccc2ccccc12.O=Nc1c([O-])ccc2ccccc12.[Fe+3],,60.2%,102%,106%,105%,107%,110%,105%,
COc1cccc(-c2nn(C)c3sc(C(=O)NCCN4CCN(c5ccccc5F)CC4)cc23)c1,,65.9%,85.3%,68%,39%,1.87% (active),7.79% (active),-39.5% (active),83.9%
COc1ccc(CCN2CCC(CN(C)Cc3cnn(-c4ccccc4)c3)CC2)cc1,23.7%,12.7%,21.3%,15.7%,42.9%,0.563% (active),3.15% (active),5.6% (active),
COc1ccc(Nc2cc(C)nc(NCc3ccccc3)n2)cc1,38.2%,42%,36.3%,30.8%,81%,-3.8% (active),3.02% (active),0.982% (active),
COc1ccc(Nc2nc(N/N=C/c3ccc(O)cc3)nc(Nc3ccc([N+](=O)[O-])cc3)n2)cc1,103%,103%,103%,123%,105%,99.9%,108%,105%,
Clc1ncccc1Nc1ccc2nnc(-c3ccncc3)n2n1,100%,75%,101%,91.8%,116%,91.2%,93.4%,71.3%,
CCOC(=O)c1cnc2ccc(Cl)cc2c1NCCCN(C)C,,-22.8% (active),18.3%,-4.21% (active),31%,-4.96% (active),-5.58% (active),-5.95% (active),33.8%
O=C(Nc1ccc(Cl)cc1)N1CCN(c2ccc3nncn3n2)CC1,,36.1%,8.04% (active),29.3%,21.5%,-9.45% (active),-41.5% (active),-40.5% (active),42.3%
COc1ccccc1N1CCN(C(CNS(=O)(=O)c2ccc(Cl)cc2)c2cccnc2)CC1 (configuration not stated),90.8%,111%,103%,,56.7%,55.5%,46.7%,49.5%,
COc1ccccc1C(=O)O/N=C(\N)Cc1cccc2ccccc12,,70.8%,86.5%,77%,95.1%,80.1%,79%,82.1%,120%
COc1ccc(C2c3ccc4ccccc4c3Oc3ncn(CCCn4ccnc4)c(=N)c32)cc1OC (configuration not stated),,38%,67.4%,60.7%,40.3%,42.1%,61.9%,26.9%,52.6%
COc1ccccc1N1C(=N)S/C(=C\c2ccc(OCc3ccccc3F)cc2)C1=O,,59.2%,69.6%,81.6%,82%,65.8%,53%,73.4%,104%
CC1CCCCN1CCCNC(=O)c1ccc2c(c1)sc1nc(-c3ccc(F)cc3)cn12 (configuration not stated),,77%,101%,97.4%,83.7%,82.8%,85.7%,78.1%,90.4%
